Most compounds without a hit are left out; they make up all but 8.8% or so of the library.
HT1080 IDH1KD tx – toxicity to HT-1080 IDH1 knockdown cells (counter line). HT-1080 IDH1 knockdown viability, ATP luminescence, 48 h. Potency, µM (series often up to 46.1 µM), inactives show at the highest dose activity, negative = toxicity, hits mostly cytotoxic. hit rate 2% among 360,000. AID 686971;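 further: potency means the concentration at half of the fitted maximal effect; 0% = DMSO wells and -100% = cell-free medium wells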
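Assay cells: HT-1080 with IDH1 knockdown, 750 per well, RPMI/5% FBS. Exposure: 48 h at 37 °C following 2 h pre-incubation. Read: CellTiter-Glo luminescence; fitted concentration-response, curve class assigned.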
HT1080-NT tox – kills 2HG-producing HT-1080-NT fibrosarcoma cells; HT-1080-NT fibrosarcoma viability, CellTiter-Glo ATP luminescence, 48 h; Potency, µM (top dose mostly 46.1 µM), without a hit: at the highest dose activity, negative = less viability, most hits filed as cytotoxic; hit rate 1.6% among 360,000;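 further: NT is the 2HG producing partner of a matched IDH1 knockdown line; potency means the concentration at half of the fitted maximal effect; 0% = DMSO-treated cells and -100% = media-only wells without cells; nearly all actives have a fitted effect of over 55% in size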
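Viability of the 2HG-overproducing fibrosarcoma line after 48 hours of compound exposure at 37 degrees C was determined by luminescence with CellTiter-Glo, and concentration-effect curves were then fitted and categorized.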
KB-3-1 tox – kills parental KB-3-1 adenocarcinoma cells | KB-3-1 viability, CellTiter-Glo ATP luminescence, 72 h | hit rate 1.4% among 400,000 | Potency, µM (titrated, usually from 46.1 µM), hits mostly cytotoxic; further: potency means the concentration at half of the fitted maximal effect; nearly all actives have a fitted effect of over 60% in size
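Parental KB-3-1 adenocarcinoma cells in phenol-red-free DMEM with 10% FBS were pin-treated with compounds at several concentrations, incubated 72 h at 37 °C, and viability read by CellTiter-Glo luminescence; concentration-effect curves were fitted after normalization.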
IL1B secr inh – inflammasome signaling inhibition, IL-1 beta readout | THP-1 LPS/ATP IL-1B secretion, AlphaLISA, 16 h; stronger effect = lower value | activity change, % at 57.5 µM | hit rate 4.7% among 360,000 | AID 743279; in the data active means activity change below about -50%; inconclusive means mostly about -30% to -49%
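Secreted IL-1B measured by AlphaLISA bead assay after 16 h compound exposure of THP-1 cells; compounds (final up to 57.5 uM) added 1 h before LPS (250 ng/mL) and ATP (1.25 mM) stimulation; lower signal means less secretion.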
KB-V1 MDR tox – kills drug-selected multidrug resistant KB-V1 cells | KB-V1 MDR cells viability, CellTiter-Glo, 72 h | Potency, µM (top dose mostly 46.1 µM), actives largely listed as cytotoxic | hit rate 3.4% among 400,000 | AID 1347076; further: potency means the concentration at half of the fitted maximal effect; nearly all actives have a fitted effect of over 60% in size
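Cells of the MDR subline KB-V1 are plated, dosed with compound at multiple concentrations, and incubated 72 h at 37 degrees C; CellTiter-Glo is then added and luminescence read after 10 min.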
* hit, by the source's call; i = inactive; ? = inconclusive; nt = no result shown; [ ] = another dose, or the depositor's remark. Unless noted, the call rests on the fitted dose curve; in most records, active means well fitted curve in the direction sought with a large enough effect; inconclusive means small, poorly fitted or top-dose-only effect, or another doubt; inactive means no such curve, though single readings can be large; an effect the other way counts as inactive or inconclusive. Unless noted, on the % scale 0 is the no-effect control and ±100 the full control effect.

SMILES | HT1080 IDH1KD tx | HT1080-NT tox | KB-3-1 tox | IL1B secr inh | KB-V1 MDR tox
O=C(NCCS(=O)(=O)N1CCCC1)c1ccccc1 | 12.8% | 10.3% | i | 9.8 | i
CC1(C(=O)O)CCC2(C)CCC3(C)C(=CC(=O)C4C5(C)CCC(=O)C(C)(C)C5CCC43C)C2C1 (configuration not stated) | -5.0% | 1.4% | i | 9.5 | i
Cc1nn(C)c(C)c1CN(C)S(=O)(=O)c1ccc2ccccc2c1 | 2µM* | -13.2% | i | -13.9 | ?
CCn1nnc(NC(=O)COc2ccc([N+](=O)[O-])cc2)n1 | -7.0% | -12.8% | i | 28.5 | i
CN(C)c1ncc(S(=O)(=O)c2ccccc2)c(-c2ccccc2Cl)n1 | -24.6% | -15.1% | i | 7.9 | 18.4µM*
COc1ccc(Cl)cc1C(=O)Nc1ccc(NC(=O)C(C)C)cc1 | ? | -16.6% | i | -59.8* | i
O=C(NCc1ccccc1)[C@@H]1CCCN1C(=O)[C@@H]1CCCN1C(=O)c1cccc2ccccc12 | 1.8% | -0.3% | ? | -16.2 | i
CC(C)C(NC(=O)c1ccccc1)C(=O)OCC(=O)N1CCCCC1 (configuration not stated) | -2.0% | -6.3%[9.24 µM] | i | -4.8 | i
Cc1c(C)c2cc3c(C)coc3cc2oc1=O | 12.9% | 1.5% | i | -51.1* | i
CN(C(=O)COC(=O)c1cccc(S(=O)(=O)N(C)c2ccccc2)c1)C1CCCCC1 | -11.8% | -1.5%[9.24 µM] | i | 0.0 | ?
CN(C)CCCNC(=S)N1CCC(C(=O)c2ccc(Cl)cc2)CC1 | -4.5% | -5.8% | i | 10.0 | i
O=C(NCc1ccco1)/C(=C/C=C\c1ccccc1)NC(=O)c1ccc(Br)o1 | ? | -0.4% | ? | -8.2 | 4.11µM*
CCOc1ccc(NC(=O)CN(C)C(=O)CCCOc2ccc(Cl)c(C)c2)cc1OCC | -4.4% | -4.2% | i | -15.6 | ?
CCc1cccc(C)c1NC(=O)CCCN1C(=O)CN(C)C1=O | 2.7% | 1.0% | i | -8.2 | i
Cc1cccc(Nc2nnc(SCC(=O)NC(=O)Nc3ccc4c(c3)OCCO4)s2)c1 | ? | 23.1µM* | ? | 28.4 | ?
C=C1CCN([C@@H](CC(C)C)C(=O)N2CCCC2)S(=O)(=O)c2ccccc21 | 3.8% | 0.0% | i | 13.9 | ?
COc1cccc(Cn2c(=S)[nH]c3ccc(N4CCOCC4)cc3c2=O)c1 | -22.0% | -22.7% | i | 24.0 | 3.66µM*
COc1cc2c(NC3CCN(C)CC3)nc(N3CCCN(C)CC3)nc2cc1OCCCCN | nt | nt | ? | nt | i
Cc1ccc(C(C(=O)NC2CCCCC2)N(Cc2ccccc2)C(=O)Cc2c[nH]c3ccccc23)o1 (configuration not stated) | -18.6% | -14.0% | ? | ? | ?
CN(C)c1ncc(S(=O)(=O)c2ccccc2)c(N)n1 | -4.2% | -6.7% | i | 0.5 | i
COC(=O)C1=C(Nc2ccc(C)cc2)C=C(C)C(C(=O)OC)C1c1ccc(OC)cc1 (configuration not stated) | ? | ? | i | -4.6 | i
Cc1c(N=Cc2ccc(-c3ccc(Cl)cc3)o2)c(=O)n(-c2ccccc2)n1C | 8.2% | 13.6% | i | 12.9 | i
CC(C)[C@H](NC(=O)c1ccccc1)C(=O)OCC(=O)N1CCc2ccccc2C1 | -3.3% | -2.8% | i | 20.3 | 9.2µM*
CCCCCCCC/C=C\CCCCCCCC(=O)NCCO | 18.5% | 26.4% | i | 0.0 | i
c1ccc(CN2CC[C@@H](Nc3nccn4ccnc34)C2)cc1 | 0.3% | 9.9% | i | -7.4 | i
SMILES | HT1080 IDH1KD tx | HT1080-NT tox | KB-3-1 tox | IL1B secr inh | KB-V1 MDR tox
O=S(=O)(c1ccc(N2CCN(S(=O)(=O)c3ccccc3)CC2)nc1)N1CCCC1 | -4.8% | 3.2% | i | -0.8 | i
CCn1c(SCC(=O)N2c3ccccc3CCc3ccccc32)nc2c1c(=O)n(C)c(=O)n2C | -1.4% | ? | i | -2.1 | 2.06µM*
c1ccc2c(c1)CSc1ccccc1N2 | -18.0% | -22.2% | i | -65.4* | i
CC(=O)Nc1ccc(S(=O)(=O)Nc2ccccc2C(=O)N2CCCCCC2)cc1 | 0.3% | -2.3% | i | 22.3 | i
COc1ccc(C2=CC(=O)C[C@H](c3ccc(F)cc3)C2)c(F)c1F | -1.8% | -11.8% | i | ? | ?
COc1cc(OC)cc(C(=O)N/N=C/c2ccc(OC)c(COc3ccc(F)cc3)c2)c1 | 5.17µM* | ? | ? | 32.4 | 10.3µM*
Cc1ccc(S(=O)(=O)NNC(=O)c2cc(C)cs2)cc1 | 9.4% | 22.3% | i | 25.2 | i
COc1ccc(N(C(=O)CCl)C(C(=O)NC2CCCCC2)c2cccnc2)cc1 (configuration not stated) | 5.8µM* | 7.31µM* | 10.3µM* | -101.9* | 20.6µM*
C=CCNC1=C(Cl)C(=O)c2ccccc2C1=O | -25.6% | -15.0% | ? | -3.7 | ?
CCSc1nnc(-c2ccc(S(=O)(=O)NCc3cccs3)cc2)o1 | ? | -1.6% | i | 0.0 | 20.6µM*
Cc1nc(-n2[nH]c3c(c2=O)CCCC3)[nH]c(=O)c1Cc1ccccc1 | ? | ? | ? | -105.9* | 2.59µM*
Cc1cc(C)n2nc(SCC(=O)Nc3cccc(C(F)(F)F)c3)nc2n1 | nt | nt | ? | nt | 20.6µM*
Cc1ccc(-c2cnc(C3CC3)o2)cc1S(=O)(=O)Nc1cccc(C#N)c1 | nt | nt | i | nt | ?
Cc1cc(Nc2cccc([N+](=O)[O-])c2)c2ccccc2n1 | ? | -23.7% | i | 0.2 | ?
CCOC(=O)C1(CCOc2ccccc2)CCN(Cc2ccc(OC)c(O)c2)CC1 | 0.0% | 10.9% | i | -51.6* | i
CCc1ccc(NC(=O)CSc2nc3ccccc3c(=O)n2CCNC(C)=O)cc1 | nt | nt | i | nt | i
O=C(OCC(=O)N1CCCC1=O)c1nc(Cl)c(Cl)c(Cl)c1Cl | ? | -7.5% | ? | -95.0* | i
CCCCn1nnnc1C(c1cccc2ccccc12)N1CCN(C/C=C/c2ccccc2)CC1 (configuration not stated) | ? | ? | ? | -58.6* | ?
COc1ccc(CCNC(=O)c2ccc(Cn3c(=O)c4ccccc4n(Cc4cccc(Cl)c4)c3=O)cc2)cc1OC | nt | nt | i | nt | i
O=C(/C=C/c1cccc([N+](=O)[O-])c1)N1CCN(Cc2ccc3c(c2)OCO3)CC1 | 1.4% | 3.0% | i | -3.3 | i

Bioassay records deposited in PubChem BioAssay by National Center for Advancing Translational Sciences (NCATS).
